Assay results: PubChem BioAssay (Tox21)
Inconclusive results are not listed. Entries that show only a call come without a potency. Calls of active or inactive are those of the source. Calls come from the whole dose curve; as a rule, active = well fitted cell-killing curve with a large enough effect in the repeat runs; inconclusive = weak or mixed curves, or effect the other way; inactive = flat fitted curve, though single readings scatter.

test: cAMP Responsive Elements (CRE) small molecule antagonists, cell-based qHTS assay: qHTS cell viability counter screen (AID 2060913); settings: CRE-bla HEK293T viability, CellTiter-Glo luminescence, 5 h; series mostly up to 92.4 µM; note: nearly all actives have a fitted effect of over 40% in size
In short: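 CRE-bla HEK293T cells were seeded in assay medium with 10% dialyzed FBS, incubated 18 hrs at 37 C, then exposed to compounds plus 0.25 uM final NKH477 for 3 hrs. Viability was read by CellTiter-Glo luminescence after 30 min, in the same wells.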

Row | SMILES | Potency | viability change, negative = cytotoxic
1 | [Cl][Pt-2]([Cl])([Cl])[Cl] | inactive | 
2 | C=CC(=O)OCC1CCCO1 (centres undefined) | inactive | 
3 | Cc1sccc1Br | inactive | 
4 | CCc1cccc(N(C)C(N)=Nc2cccc3ccccc23)c1 | inactive | 
5 | CN1CCN(c2c(F)cc3c(=O)c(C(=O)O)cn4c3c2OCN4C)CC1 |  | 3.45% [at 18.9 µM] (inactive)
6 | CNCCC(Oc1ccccc1OC)c1ccccc1 (centres undefined) | inactive | 
7 | Cc1coc2ccccc2c1=O | inactive | 
8 | CC(C)(CO)COC(=O)C(C)(C)CO | inactive | 
9 | C[N+](C)(CCOc1ccccc1)Cc1cccs1 | inactive | 
10 | CC(C)=CCOc1ccc(/C=C/C(=O)c2ccc(OCC=C(C)C)cc2OCC(=O)O)cc1 | inactive | 
11 | c1cc(N(CC2CO2)CC2CO2)ccc1Cc1ccc(N(CC2CO2)CC2CO2)cc1 (centres undefined) | inactive | 
12 | Nc1cc(Cl)c([N+](=O)[O-])cc1O | inactive | 
13 | CCC1C(=O)OCC1Cc1cncn1C (centres undefined) | inactive | 
14 | CCCC(C)CC (centres undefined) | inactive | 
